# Experimental data from PubChem BioAssay AID624256 (NMMLSC, 2012).
# Screen size: about 360,000 compounds; about 3,700 (1%) were called active. Inconclusive results (about 2%) are left out.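 The calls were made as follows: active = normalized GFP-positive differentiation at or above the plate's own cutoff, the solvent-only control mean plus 3 SD; inconclusive = no clear call, values can overlap the other calls; inactive = the rest.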 For the sample, actives were picked, then their nearest neighbours and some compounds at random.
# Assay: HoxA9-arrested leukemia cell differentiation promoters – flow cytometry, MLPCN library, primary screen (AID 624256);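 as to GFP+ MAC1+ double positive: cells exposed to compound for four days before flow analysis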;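 as to normalized GFP-positive differentiation: cells exposed to compound for four days before flow analysis; 0% = DMSO wells and 100% = fulvestrant positive control at 5 µM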
# Conditions: ER-HoxA9 myeloid progenitors, lysozyme-GFP differentiation, at 10 µM; GFP+ MAC1+ double positive: measured here: differentiation confirmed by MAC1 staining, stronger effect = higher value; normalized GFP-positive differentiation: stronger effect = higher value
Compound,GFP+ MAC1+ double positive,outcome,normalized GFP-positive differentiation
O=C(NCCN1CCOCC1)c1ccccc1N1C(=O)[C@@H]2Cc3c([nH]c4ccccc34)C(c3cccc(Cl)c3)N2C1=O (stereo not given in full),2.3%,inactive,–
O=C(Nc1ccc(F)cc1)Nc1nnc([C@H]2C[C@H](O)[C@@H](CO)O2)s1,0.6%,inactive,–
c1ccc(Cc2c(-c3ccco3)nc3c4ccccc4ccn23)cc1,1.5%,inactive,–
COc1ccc(C(=O)C[n+]2ccc(C)cc2)cc1,0.2%,inactive,–
Cc1ccc(Nc2nc(N)nc(CSc3nnc(C)s3)n2)cc1,0.4%,inactive,–
Cc1ccc(C)c(S(=O)(=O)N2CCN(C(=O)Nc3ccccc3)CC2)c1,0.3%,inactive,–
C[C@@H]1CC2=C(C(=O)OC(C)(C)O2)[C@@H](C2CC2)O1,0.7%,inactive,–
CN1OC[C@@H]2CN(S(=O)(=O)c3cccc4ccccc34)[C@H](c3ccc(N4CCCCC4)cc3)C[C@@H]21,0.8%,inactive,–
O=c1c2c(-c3ccccc3)ccnc2[nH]n1-c1ccccc1,0.5%,inactive,–
CCc1ccc(NC(=O)C(=O)NNC(=O)c2cccs2)cc1,1.8%,inactive,–
COc1ccc(N2CCN(c3ccc([N+](=O)[O-])nc3)CC2)cc1,0.9%,inactive,–
CCc1nc2c(OCCOc3ccccc3)cccn2c1N(C)C(=O)c1cccs1,0.5%,inactive,–
Cc1ccc(-c2nc(C#N)c(NCCCn3ccnc3)o2)cc1,2.5%,–,10.9% (active)
COc1cc(OC)cc(-c2nc3ccccc3c(=O)n2NC(=O)c2cccnc2Cl)c1,0.9%,inactive,–
COc1ccccc1CNC(=O)C1CCN(c2nc3ccccc3o2)CC1,4.6%,–,9.06% (active)
O=S1(=O)CC(N2CCN(c3ccccn3)CC2)CN1Cc1ccc(F)cc1 (stereo not given),0.9%,inactive,–
COC(=O)[C@]12CCCCC=C1N(Cc1ccc(Cl)cc1Cl)C(=O)[C@H](CC(=O)NCc1cccc3ccccc13)C2,1.1%,inactive,–
O=S1(=O)CC(N2CCN(CCO)CC2)CN1Cc1cn(Cc2ccc(Cl)cc2)nn1 (stereo not given),1.6%,inactive,–
Oc1ccccc1C1=NN(c2ccccc2)C(c2ccccc2)C1 (stereo not given),0.2%,inactive,–
Clc1cccc(Cc2c(-c3cccc(Cl)c3)nc3ccc(Cl)cn23)c1,0.4%,inactive,–
COC(=O)C(C)NC(=O)COc1ccc2ccccc2c1 (stereo not given),1.3%,inactive,–
CCOc1ccc(Cl)cc1-c1cc(C(=O)NCc2cccs2)[nH]n1,1.7%,inactive,–
Cc1ccc(Oc2nc3ccccc3n3c(C)nnc23)cc1,5.3%,inactive,–
Cc1ccc(C(=O)Cc2nnc(C)s2)cc1,0.7%,–,113% (active)
Cc1ccccc1S(=O)(=O)N1[C@@H](c2cccc(Cl)c2)C(C(=O)OC(C)(C)C)=CC[C@H]1c1ccc(Cl)cc1,0.4%,inactive,–
Cc1cc(C(=O)N2CCCC2(C)C(=O)O)c(C)o1 (stereo not given),1.3%,inactive,–
COc1ccc(-c2cc(NC=O)c3ncc(-c4ccccc4)n3c2)cc1OC,3.3%,inactive,–
N#Cc1ccc(-c2nc3c(Cl)cc(C(F)(F)F)cn3c2Cc2ccccc2C(F)(F)F)cc1,1.3%,inactive,–

Compound,GFP+ MAC1+ double positive,outcome,normalized GFP-positive differentiation
CSCCC(C(=O)NC(C)(C)C)n1c(-c2ccccc2)nc2ccccc21 (stereo not given),4%,inactive,–
COc1cccc(-c2ccc3c(c2)N(Cc2ccccc2OC)C(=O)C(C)S3)c1 (stereo not given),0.8%,inactive,–
c1ccc2c(c1)CSc1sccc1C2=C1CCNCC1,4.3%,–,87.9% (active)
Nc1nc2ncccn2c1-c1ccccc1,2.1%,inactive,–
Cn1cc(C2OC(=O)c3ccccc32)c2ccccc21 (stereo not given),1.6%,inactive,–
Cc1c(-c2ccccc2)cn2c1-c1ccc(C)n1CC2,1.4%,–,31.7% (active)
Cc1cccc(OCC(=O)Nc2ccccc2F)c1,0.3%,inactive,–
Cc1noc(C)c1C(=O)N1CCC1(C)C(=O)NS(=O)(=O)c1ccc(C#N)cc1 (stereo not given),1.2%,inactive,–
COc1cc(OC)cc(C(=O)NCCCn2ccnc2)c1,0.7%,inactive,–
Cc1cc2nc(C)n(CCCNC(=O)Nc3ccccc3)c2cc1C,1.2%,–,33% (active)
O=C1Nc2ccc(Br)cc2/C1=N/N=C/C1=C(N2CCOCC2)C(=C\c2ccccc2)/CC1,0.4%,inactive,–
COc1ccc(C2OC(CCc3ccccc3)Cc3[nH]c(=S)[nH]c(=O)c32)cc1 (stereo not given),1.5%,inactive,–
O=S1(=O)C[C@@H](N2CCN(CCO)CC2)[C@H](COCc2ccccc2)N1,0.9%,inactive,–
CCCCc1nc2ccc(F)cc2cc1C,0.5%,inactive,–
COC(=O)c1ccc2nc(C3CCCCC3)c(Cc3cccc(F)c3)n2c1,0.7%,inactive,–
Cc1ccc(S(=O)(=O)N2CCN(c3ccccc3)CC2)cc1C,0.5%,inactive,–
O=C(NNc1c2ccccc2nc2ccccc12)c1cc2ccccc2cc1O,2.5%,–,28.5% (active)
COC(=O)C[C@H]1C=C[C@H](NC(=O)c2ccc(F)cc2)[C@@H](CO)O1,3.2%,inactive,–
Cc1ccc(Cl)c(OCC(=O)N2CCc3ccccc3C2)c1,0.3%,inactive,–
CN1/C(=c2/s/c(=C3/C(=O)N(c4ccccc4)NC3=Nc3ccccc3)n(C)c2=O)C(C)(C)c2ccccc21,13.2%,–,200% (active)
CCCCn1c(N)c(N(CCOC)C(=O)c2cccc(S(=O)(=O)N3CCCCC3)c2)c(=O)[nH]c1=O,0.5%,inactive,–
CC1Cc2ccccc2N1S(=O)(=O)c1cccc(C(=O)NCC(c2ccco2)N2CCCC2)c1 (stereo not given),1.4%,–,21.5% (active)
O=C(N/N=C/c1ccccc1O)/C(=C/c1ccccc1)CCO,4.1%,–,31.5% (active)
Cc1ccc(NC(=O)CCN2C(=O)c3ccccc3C2=O)cc1C,0.6%,inactive,–
Cc1[nH]c2ccccc2c1C(=O)COC(=O)c1c(-c2ccccc2)noc1C,0.6%,inactive,–
CCOc1ccc(C(=O)Nc2ccc(S(=O)(=O)NCC3CCCO3)cc2)cc1OCC (stereo not given),2.1%,–,18.3% (active)
CC(C)n1c(CN2CCN(Cc3ccccc3)CC2)nc2ccccc21,0.1%,inactive,–
